Inconclusive results are not listed. Activity calls are given as the source filed them. The call rests on the fitted dose curve; in most records, active means well fitted inhibition curve with a large enough effect; inconclusive means small, poorly fitted or top-dose-only effect; inactive means flat fitted curve, though single readings scatter.
Experiments:
Assay in all cases: qHTS profiling for inhibitors of Plasmodium falciparum proliferation (AID 504749); further: nearly all actives have a fitted effect of over 60% in size
Settings in all cases: P. falciparum in erythrocytes, SYBR Green DNA, 72 h; series mostly up to 28.7 µM
CP268 = tested on: CP268
Procedure, shortened: (§1)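 In a 72 h erythrocytic culture (37 C, humidified, 5% CO2) at 2.5% hematocrit and 0.3% starting parasitemia, compounds were tested; SYBR Green I in detergent lysis buffer stained parasite DNA overnight.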

CP269 = tested on: CP269
Procedure, shortened: as §1

CP286 = tested on: CP286
Procedure, shortened: as §1

CP291 = tested on: CP291
Procedure, shortened: as §1

CP297 = tested on: CP297
Procedure, shortened: as §1

CP305 = tested on: CP305
Procedure, shortened: as §1

CP315 = tested on: CP315
Procedure, shortened: as §1

CP325 = tested on: CP325
Procedure, shortened: as §1

CP329 = tested on: CP329
Procedure, shortened: as §1

DFO2036 = tested on: DFO2036
Procedure, shortened: as §1

DIV17 = tested on: DIV17
Procedure, shortened: as §1

DIV30 = tested on: DIV30
Procedure, shortened: as §1

Dd2 = tested on: Dd2
Procedure, shortened: as §1

ECU = tested on: ECU
Procedure, shortened: as §1

FAB9 = tested on: FAB9
Procedure, shortened: as §1

HB3 = tested on: HB3
Procedure, shortened: as §1

CP335 = tested on: CP335
Procedure, shortened: as §1

DIV14 = tested on: DIV14
Procedure, shortened: as §1

GB4 = tested on: GB4
Procedure, shortened: as §1

ICS = tested on: ICS
Procedure, shortened: as §1

Measured: Potency
Potency means the concentration at half of the fitted maximal effect.

C#C[C@]1(O)CC[C@H]2[C@@H]3CCc4cc(OC5CCCC5)ccc4[C@H]3CC[C@@]21C
not listed: CP335 | DIV14 | GB4 | ICS
inactive: all other assays above

O=C1OC(c2ccc(O)cc2)(c2ccc(O)cc2)c2ccccc21
not listed: DIV30 | ECU
inactive: all other assays above

CN1CCC[C@@H]1c1cccnc1
not listed: DIV14
inactive: all other assays above

CCN1CCC[C@H]1CNC(=O)c1c(OC)ccc(Br)c1OC
active: Dd2 12.6 µM
not listed: CP297 | DIV17 | DIV14 | GB4
inactive: all other assays above

CCOC(=O)/C=C(C)/C=C/C=C(C)/C=C/c1c(C)cc(OC)c(C)c1C
not listed: CP286 | DFO2036 | DIV17 | Dd2 | ECU | HB3 | CP335 | ICS
inactive: all other assays above

CCN(CC)C(=O)/C(C#N)=C/c1cc(O)c(O)c([N+](=O)[O-])c1
active: Dd2 0.447 µM
not listed: CP286 | ICS
inactive: all other assays above

CC(Cc1cccc(C(F)(F)F)c1)NCCOC(=O)c1ccccc1 (configuration not stated)
not listed: CP297 | DIV17 | Dd2 | DIV14 | GB4
inactive: all other assays above

CNCCC=C1c2ccccc2CCc2ccccc21
inactive: CP268 | CP315 | FAB9 | HB3
active: DIV14 2.13 µM | DIV17 3.79 µM | Dd2 8.91 µM | GB4 8.49 µM | ICS 11.2 µM

CCN(CC)CCNC(=O)COc1ccc(Cl)cc1
active: Dd2 12.6 µM | ICS 12.6 µM
not listed: CP286 | CP297 | DFO2036 | DIV17 | ECU | DIV14 | GB4
inactive: all other assays above

CCN1CCCC1=O
not listed: CP297
inactive: all other assays above

CC(=O)Oc1ccc(C(c2ccc(OC(C)=O)cc2)c2ccccn2)cc1
not listed: CP291
inactive: all other assays above

O=C1[C@H]2CCCC[C@H]2C(=O)N1CCCCN1CCN(c2nsc3ccccc23)CC1
not listed: CP297 | DIV17 | HB3 | DIV14 | GB4 | ICS
inactive: all other assays above

Cc1ccc(C(=O)C(C)CN2CCCCC2)cc1 (configuration not stated)
active: GB4 13.5 µM | ICS 3.98 µM
not listed: CP269 | DIV17 | DIV30 | ECU | HB3 | CP335
inactive: all other assays above

CCCCN1CCCC1C(=O)Nc1c(C)cc(C)cc1C (configuration not stated)
not listed: CP297 | Dd2 | CP335 | ICS
inactive: all other assays above

CCCCCCCCCCCCCCCCOP(=O)([O-])OCC[N+](C)(C)C
not listed: CP297 | HB3 | GB4
inactive: all other assays above

CC(C)COC(=O)c1ccc(N)cc1
not listed: CP269 | CP291 | CP325 | CP329 | DIV14
inactive: all other assays above

Cc1ccc(O)c2ncccc12
inactive: CP268 | CP269 | CP291 | CP297 | CP305 | CP315 | CP325 | CP329 | DIV30 | FAB9 | HB3

Oc1c(I)cc(Cl)c2cccnc12
not listed: CP291 | DFO2036 | DIV14 | GB4 | ICS
inactive: all other assays above

CN1CCN(C(c2ccccc2)c2ccccc2)CC1
inactive: CP268 | CP286 | CP297 | CP305 | CP315 | DFO2036 | DIV30 | ECU | FAB9 | HB3 | ICS
